# Measurements: PubChem BioAssay (NCATS)
# Several values for one entry are separate records, joined by “and”; a condition that tells them apart may be missing. Identical values can stand only once. Inconclusive results are not listed. Unmarked numbers belong to inactive results. Activity calls are given as the source filed them. The call rests on the fitted dose curve; in most records, active means well fitted inhibition curve with a large enough effect; inconclusive means small, poorly fitted or top-dose-only effect; inactive means flat fitted curve, though single readings scatter.
# How the values were obtained:
# CRL-7250 = normal cell line; experiment: Cytotoxic Profiling of Annotated Libraries Using Quantitative High-Throughput Screening (AID 1296008); conditions: Five cell lines viability, CellTiter-Glo ATP luminescence, 48-72 h; max response: stronger effect = lower value; further: potency means the concentration at half of the fitted maximal effect; on max response: on the % scale 0 is the no-effect control and ±100 the full control effect
# How it was run: (§1)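 Cytotoxicity was measured as CellTiter-Glo ATP luminescence, read after 10 min at room temperature. Compound treatment of the cells lasted 48 or 72 hr at 37 degrees Celsius in a qHTS format.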
# HEK293 = experiment: as above; conditions: Five cell lines viability, CellTiter-Glo ATP luminescence, 48-72 h; max response: stronger effect = lower value
# How it was run: as §1
# HaCat = experiment: as above; conditions: Five cell lines viability, CellTiter-Glo ATP luminescence, 48-72 h; max response: stronger effect = lower value
# How it was run: as §1
# PC26 = experiment: qHTS profiling for inhibitors of Plasmodium falciparum proliferation (AID 504749);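 further: 0% = DMSO vehicle and full inhibition = artemisinin control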; conditions: P. falciparum in erythrocytes, SYBR Green DNA, 72 h; series mostly up to 28.7 µM
# How it was run: (§2)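 SYBR Green fluorescence of parasite DNA, read after lysis and overnight dark incubation, measured growth over 72 h in erythrocyte culture at 0.3% parasitemia and 2.5% hematocrit. Data normalised to DMSO and 0.29 uM artemisinin, with plate-drift correction.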
# PC49 = experiment: as above; conditions: P. falciparum in erythrocytes, SYBR Green DNA, 72 h; series mostly up to 28.7 µM
# How it was run: as §2
# SC27B = experiment: as above; conditions: P. falciparum in erythrocytes, SYBR Green DNA, 72 h; series mostly up to 28.7 µM
# How it was run: as §2
# TAB109 = experiment: as above; conditions: P. falciparum in erythrocytes, SYBR Green DNA, 72 h; series mostly up to 28.7 µM
# How it was run: as §2
# TAB113 = experiment: as above; conditions: P. falciparum in erythrocytes, SYBR Green DNA, 72 h; series mostly up to 28.7 µM
# How it was run: as §2
# TAB165 = experiment: as above; conditions: P. falciparum in erythrocytes, SYBR Green DNA, 72 h; series mostly up to 28.7 µM
# How it was run: as §2
# W2 = experiment: as above; conditions: P. falciparum in erythrocytes, SYBR Green DNA, 72 h; series mostly up to 28.7 µM
# How it was run: as §2
# Further: nearly all actives have a fitted effect of over 60% in size.
structure (smiles),measurement,setting,value
Nc1ccn(C[C@@H](CO)OCP(=O)(O)O)c(=O)n1,max response,CRL-7250,3.98%
same,max response,HEK293,-0.164%
same,outcome,HaCat,inactive
COc1cc(CCc2cc(NC(=O)c3ccc(N4C[C@@H](C)N[C@@H](C)C4)cc3)n[nH]2)cc(OC)c1,Potency,CRL-7250,4.69 µM (active) and 8.2 µM (active)
same,Potency,HEK293,2.96 µM (active)
same,outcome,HaCat,inactive
Cc1ccc(O)c(C(CCN(C(C)C)C(C)C)c2ccccc2)c1 (stereo unspecified),outcome,CRL-7250,inactive
same,max response,HEK293,-19.9%
same,outcome,HaCat,inactive
C[C@H](CCC(=O)O)[C@H]1CCC2C3C[C@H](O)[C@@H]4C[C@H](O)CC[C@]4(C)C3CC[C@@]21C (stereo partly specified),max response,CRL-7250,3.11%
same,max response,HEK293,4.87%
same,max response,HaCat,-16.1%
C[C@H](CCC(=O)O)[C@H]1CC[C@H]2[C@@H]3[C@H](O)C[C@@H]4C[C@H](O)CC[C@]4(C)[C@@H]3CC[C@]12C,max response,CRL-7250,2.36%
same,max response,HEK293,-7.11%
same,outcome,HaCat,inactive
CC1(C)O[C@@H]2C[C@H]3[C@@H]4CCC5=CC(=O)C=C[C@]5(C)[C@@H]4[C@@H](O)C[C@]3(C)[C@]2(C(=O)CO)O1,max response,CRL-7250,-21.1%
same,outcome,HEK293,inactive
same,outcome,HaCat,inactive
C=CC[C@@H]1C=C(C)C[C@H](C)C[C@H](OC)[C@H]2O[C@@](O)(C(=O)C(=O)N3CCCC[C@H]3C(=O)O[C@H](C(C)=C[C@@H]3CC[C@H](O)[C@H](OC)C3)[C@@H](C)[C@@H](O)CC1=O)[C@@H](C)C[C@@H]2OC,max response,CRL-7250,-10%
same,Potency,HEK293,7.43 µM (active)
same,outcome,HaCat,inactive
O=C1c2cccc(O)c2C(=O)c2c(O)cc(CO)cc21,max response,CRL-7250,-9.37%
same,max response,HaCat,-18.1%
NC(=O)c1ncn([C@@H]2O[C@H](CO)[C@@H](O)[C@@H]2O)c1N,max response,CRL-7250,-3.14%
same,max response,HEK293,2.62%
same,outcome,HaCat,inactive
CCn1c(=O)c2c(nc(C=Cc3ccc(OC)c(OC)c3)n2C)n(CC)c1=O,max response,CRL-7250,-2.94%
same,max response,HaCat,-8.26%
OCC(O)C(O)C(O)CO (stereo unspecified),Potency,PC26,inactive
same,Potency,PC49,inactive
same,Potency,SC27B,inactive
same,Potency,TAB109,inactive
same,Potency,TAB113,inactive
same,Potency,TAB165,inactive
same,Potency,W2,inactive
same,max response,CRL-7250,-10.5%
same,max response,HEK293,-3.06%
same,max response,HaCat,-1.15%
Nc1nc2c(c(=O)[nH]1)N(C=O)[C@H](CNc1ccc(C(=O)N[C@@H](CCC(=O)O)C(=O)O)cc1)CN2,Potency,PC26,inactive
same,Potency,PC49,inactive
same,Potency,SC27B,inactive
same,Potency,TAB109,inactive
same,Potency,TAB113,inactive
same,Potency,TAB165,inactive
same,Potency,W2,inactive
same,max response,CRL-7250,-8.32%
same,max response,HEK293,-23.4%
same,outcome,HaCat,inactive
CNC(=O)c1ccc(Nc2cc(Nc3ccccc3S(=O)(=O)C(C)C)c3cc[nH]c3n2)nc1,Potency,CRL-7250,3.32 µM (active)
same,Potency,HEK293,2.09 µM (active)
same,Potency,HaCat,2.96 µM (active)
O=C1CSC(=O)N1C(CCc1ccncc1)COc1ccc(-c2cccc([N+](=O)[O-])c2)cc1 (stereo unspecified),max response,CRL-7250,-33.8%
same,max response,HaCat,-30.8%
CN[C@H]1[C@@H](O)[C@@H]2O[C@@H]3O[C@H](C)CC(=O)[C@]3(O)O[C@@H]2[C@@H](NC)[C@H]1O,max response,CRL-7250,4.26%
same,max response,HEK293,-3.13%
same,max response,HaCat,-0.114%
Cc1ccccc1C(=O)Nc1ccc(C(=O)N2CCCC(O)c3cc(Cl)ccc32)c(C)c1 (stereo unspecified),max response,CRL-7250,-23.5%
same,max response,HaCat,1.52%
OCc1ccccc1O[C@@H]1O[C@H](CO)[C@H](O)[C@H](O)[C@H]1O,max response,CRL-7250,-20.8%
same,max response,HaCat,-10.2%
CC(C)OC(=O)[C@H](C)N[P@](=O)(OC[C@H]1O[C@@H](n2ccc(=O)[nH]c2=O)[C@](C)(F)[C@H]1O)Oc1ccccc1,max response,CRL-7250,-5.93%
same,max response,HaCat,-9.66%
O=C(Nc1ccc(Oc2ccnc3[nH]ccc23)c(F)c1)c1cccn(-c2ccc(F)cc2)c1=O,max response,CRL-7250,-4.56%
same,max response,HEK293,2.79%
same,max response,HaCat,2.4%
same,outcome,HaCat,inactive
C[C@]12CCC(=O)C=C1[C@@H]1CC1[C@H]1[C@H]3[C@@H]4C[C@H]4[C@@]4(CCC(=O)O4)[C@@]3(C)CC[C@H]12 (stereo partly specified),max response,CRL-7250,3.77%
same,max response,HaCat,-9.69%
COc1ccc([C@@H]2CNC(=O)C2)cc1OC1CCCC1,Potency,PC26,inactive
same,Potency,PC49,inactive
same,Potency,SC27B,inactive
same,Potency,TAB109,inactive
same,Potency,TAB113,inactive
same,Potency,TAB165,inactive
same,Potency,W2,inactive
same,outcome,CRL-7250,inactive
same,max response,HEK293,2.8%
same,outcome,HaCat,inactive
CNC(=O)c1cccc(-c2ccc3c(N4CCOC[C@H]4C)nc(N4CCOC[C@H]4C)nc3n2)c1,Potency,CRL-7250,0.0469 µM (active)
same,Potency,HEK293,0.105 µM (active)
same,Potency,HaCat,10.5 µM (active)
